# Laboratory results as given in PubChem BioAssay AID1159580 (chemical genetic matrix, 2015).
# Out of some 5,500 compounds screened, about 2,000 (36%) were called active. Roughly 18% stayed inconclusive and do not appear here. Some of the results follow. Unmarked numbers belong to inactive results. Rule as the data show it: active = normalized growth mostly below about 0.91 (no sharp cut-off); inconclusive = no clear call, values can overlap the other calls; inactive = mostly above about 0.92.
# Assay: chemical genetic growth profiling, strain panel (AID 1159580);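 also: tested at 20 µM; growth read once vehicle control cultures reached saturation at 30 °C; 1 = growth at the plate median or of vehicle wells; lower values mean less growth of the strain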
# Conditions: S. cerevisiae deletion strains, growth OD
# [1] = locus YAL040C, strain CLN3, stronger effect = lower value
# [2] = locus YCL061C, strain MRC1 (second series), stronger effect = lower value
# [3] = locus YDR363W, strain ESC2, stronger effect = lower value
# [4] = locus YER002W, strain NOP16, stronger effect = lower value
# [5] = locus YGR078C, strain PAC10, stronger effect = lower value
# [6] = locus YNL128W, strain TEP1, stronger effect = lower value
# [7] = locus YNL175C, strain NOP13, stronger effect = lower value
# [8] = locus YNL197C, strain WHI3, stronger effect = lower value
# [9] = locus YNL224C, strain SQS1, stronger effect = lower value
# [10] = locus YOR083W, strain WHI5 (second series), stronger effect = lower value
smiles,measurement,setting,value
C[C@]12CCC(=O)C=C1CC[C@@H]1[C@@H]2CC[C@]2(C)C(=O)CC[C@@H]12,normalized growth,[1],1.01
same,normalized growth,[2],0.994
same,normalized growth,"locus YDR150W, strain NUM1, stronger effect = lower value",0.988
same,normalized growth,[3],0.999
same,normalized growth,[4],0.99
same,normalized growth,[5],0.987
same,normalized growth,"locus YJR075W, strain HOC1, stronger effect = lower value",0.991
same,normalized growth,[6],0.996
same,normalized growth,[7],0.997
same,normalized growth,[8],0.997
same,normalized growth,[9],1.01
same,normalized growth,[10],0.924
same,normalized growth,"locus YPL241C, strain CIN2, stronger effect = lower value",0.997
CC(=O)O[C@@H]1C[C@@]2(C)C(CC[C@@H]2C(C)=O)C2CCC3=CC(=O)CC[C@]3(C)C21 (stereo partly drawn),normalized growth,"locus YAL021C, strain ccr4, stronger effect = lower value",0.996
same,normalized growth,"locus YAL026C, strain drs2, stronger effect = lower value",1.03
same,normalized growth,"locus YAL030W, strain snc1, stronger effect = lower value",1.01
same,normalized growth,"locus YBL061C, strain skt5, stronger effect = lower value",1.01
same,normalized growth,"locus YBR009C, strain hhf1, stronger effect = lower value",1.06
same,normalized growth,"locus YBR023C, strain chs3, stronger effect = lower value",1
same,normalized growth,"locus YBR171W, strain sec66, stronger effect = lower value",0.964
same,normalized growth,"locus YBR231C, strain swc5, stronger effect = lower value",1.02
same,normalized growth,"locus YBR279W, strain paf1, stronger effect = lower value",1
same,normalized growth,"locus YCL011C, strain gbp2, stronger effect = lower value",1.02
same,normalized growth,"locus YCL016C, strain dcc1, stronger effect = lower value",1.02
same,normalized growth,"locus YCL061C, strain MRC1, stronger effect = lower value",1.01
same,normalized growth,"locus YCL069W, strain vba3, stronger effect = lower value",1.02
same,normalized growth,"locus YCR088W, strain abp1, stronger effect = lower value",1.02
same,normalized growth,"locus YDL005C, strain med2, stronger effect = lower value",1.01
same,normalized growth,"locus YDL040C, strain nat1, stronger effect = lower value",1.01
same,normalized growth,"locus YDR001C, strain nth1, stronger effect = lower value",0.997
same,normalized growth,"locus YDR069C, strain doa4, stronger effect = lower value",1.02
same,normalized growth,"locus YDR137W, strain rgp1, stronger effect = lower value",0.974
same,normalized growth,"locus YDR159W, strain sac3, stronger effect = lower value",1.02
same,normalized growth,"locus YDR195W, strain ref2",1.06
same,normalized growth,"locus YDR297W, strain sur2, stronger effect = lower value",1.01
same,normalized growth,"locus YDR334W, strain swr1, stronger effect = lower value",1.03
same,normalized growth,"locus YDR335W, strain msn5, stronger effect = lower value",1
same,normalized growth,"locus YDR392W, strain spt3, stronger effect = lower value",0.863
same,normalized growth,"locus YEL003W, strain gim4, stronger effect = lower value",1.02
same,normalized growth,"locus YEL037C, strain rad23, stronger effect = lower value",1.01
same,normalized growth,"locus YEL061C, strain CIN8 (second series), stronger effect = lower value",1.02
same,normalized growth,"locus YER015W, strain faa2, stronger effect = lower value",1.01
same,normalized growth,"locus YER016W, strain bim1, stronger effect = lower value",1.02
same,normalized growth,"locus YER111C, strain swi4, stronger effect = lower value",1.01
same,normalized growth,"locus YER155C, strain BEM2 (second series), stronger effect = lower value",1.04
same,normalized growth,"locus YFR010W, strain ubp6, stronger effect = lower value",1.02
same,normalized growth,"locus YGL167C, strain pmr1, stronger effect = lower value",1.02
same,normalized growth,"locus YGL173C, strain kem1, stronger effect = lower value",1.03
same,normalized growth,"locus YGL227W, strain vid30, stronger effect = lower value",1.01
same,normalized growth,"locus YGL240W, strain doc1, stronger effect = lower value",1.04
same,normalized growth,"locus YGL253W, strain hxk2, stronger effect = lower value",1
same,normalized growth,"locus YHR013C, strain ard1, stronger effect = lower value",0.974
same,normalized growth,"locus YHR027C, strain rpn1, stronger effect = lower value",1.01
same,normalized growth,"locus YHR030C, strain SLT2, stronger effect = lower value",0.967
same,normalized growth,"locus YHR079C, strain IRE1, stronger effect = lower value",0.985
same,normalized growth,"locus YHR142W, strain chs7, stronger effect = lower value",0.947
same,normalized growth,"locus YJL092W, strain hpr5, stronger effect = lower value",1.01
same,normalized growth,"locus YJL095W, strain BCK1 (second series), stronger effect = lower value",1.02
same,normalized growth,"locus YJL095W, strain BCK1, stronger effect = lower value",0.997
same,normalized growth,"locus YJL115W, strain asf1, stronger effect = lower value",1.01
same,normalized growth,"locus YJL129C, strain trk1, stronger effect = lower value",0.95
same,normalized growth,"locus YJL154C, strain vps35, stronger effect = lower value",1.01
same,normalized growth,"locus YJL164C, strain tpk1, stronger effect = lower value",0.985
same,normalized growth,"locus YJL166W, strain qcr8, stronger effect = lower value",1.01
same,normalized growth,"locus YJL187C, strain SWE1, stronger effect = lower value",1.01
same,normalized growth,"locus YJR066W, strain TOR1, stronger effect = lower value",0.953
same,normalized growth,"locus YKL160W, strain elf1, stronger effect = lower value",0.965
same,normalized growth,"locus YKR026C, strain gcn3, stronger effect = lower value",1.01
same,normalized growth,"locus YKR091W, strain srl3, stronger effect = lower value",1.01
same,normalized growth,"locus YLL001W, strain dnm1, stronger effect = lower value",1.02
same,normalized growth,"locus YLL026W, stronger effect = lower value",1.02
same,normalized growth,"locus YLL041C, strain sdh2, stronger effect = lower value",1
same,normalized growth,"locus YLR027C, strain aat2, stronger effect = lower value",0.998
same,normalized growth,"locus YLR113W, strain HOG1, stronger effect = lower value",1.02
same,normalized growth,"locus YLR221C, strain rsa3, stronger effect = lower value",0.969
same,normalized growth,"locus YLR258W, strain gsy2, stronger effect = lower value",1.04
same,normalized growth,"locus YLR262C, strain YPT6 (second series), stronger effect = lower value",0.964
same,normalized growth,"locus YLR320W, strain mms22, stronger effect = lower value",0.97
same,normalized growth,"locus YLR342W, strain FKS1, stronger effect = lower value",1.02
same,normalized growth,"locus YLR357W, strain rsc2, stronger effect = lower value",1.03
same,normalized growth,"locus YLR370C, strain arc18, stronger effect = lower value",1
same,normalized growth,"locus YLR384C, strain iki3, stronger effect = lower value",1.01
same,normalized growth,"locus YML120C, strain ndi1, stronger effect = lower value",0.981
same,normalized growth,"locus YMR058W, strain fet3, stronger effect = lower value",1.01
same,normalized growth,"locus YMR125W, strain sto1, stronger effect = lower value",1.02
same,normalized growth,"locus YMR129W, stronger effect = lower value",1.01
same,normalized growth,"locus YMR205C, strain PFK2, stronger effect = lower value",1.05
same,normalized growth,"locus YMR231W, strain pep5, stronger effect = lower value",1.02
same,normalized growth,"locus YNL071W, strain lat1, stronger effect = lower value",0.97
same,normalized growth,"locus YNL183C, strain NPR1, stronger effect = lower value",0.984
same,normalized growth,"locus YNL209W, strain ssb2, stronger effect = lower value",1
same,normalized growth,"locus YNL248C, strain rpa49, stronger effect = lower value",0.953
same,normalized growth,"locus YNL322C, strain KRE1 (second series), stronger effect = lower value",1.01
same,normalized growth,"locus YNR049C, strain mso1, stronger effect = lower value",1.01
same,normalized growth,"locus YOR001W, strain rrp6, stronger effect = lower value",0.947
same,normalized growth,"locus YOR070C, strain gyp1, stronger effect = lower value",1.01
same,normalized growth,"locus YOR080W, strain dia2, stronger effect = lower value",1.01
same,normalized growth,"locus YOR083W, strain WHI5, stronger effect = lower value",0.953
same,normalized growth,"locus YOR106W, strain vam3, stronger effect = lower value",0.974
same,normalized growth,"locus YOR231W, strain MKK1, stronger effect = lower value",0.979
same,normalized growth,"locus YOR265W, strain rbl2, stronger effect = lower value",1
same,normalized growth,"locus YOR270C, strain vph1, stronger effect = lower value",0.999
same,normalized growth,"locus YOR290C, strain snf2, stronger effect = lower value",0.98
same,normalized growth,"locus YPL051W, strain arl3, stronger effect = lower value",0.976
same,normalized growth,"locus YPL078C, strain atp4, stronger effect = lower value",0.97
same,normalized growth,"locus YPL106C, strain sse1, stronger effect = lower value",1.03
same,normalized growth,"locus YPL240C, strain hsp82, stronger effect = lower value",0.984
same,normalized growth,"locus YPL256C, strain CLN2, stronger effect = lower value",0.973
C/C=C1\C(=O)CC2C3CCC4=CC(=O)CC[C@]4(C)C3CC[C@]12C (stereo partly drawn),normalized growth,"locus YAL013W, strain DEP1, stronger effect = lower value",0.978
same,normalized growth,[1],0.975
same,normalized growth,[2],1
same,normalized growth,[3],0.996
same,normalized growth,[4],0.974
same,normalized growth,[5],0.924
same,normalized growth,"locus YMR307W, strain GAS1, stronger effect = lower value",1.01
same,normalized growth,[6],0.938
same,normalized growth,"locus YNL153C, strain GIM3, stronger effect = lower value",0.774 (active)
same,normalized growth,[7],0.956
same,normalized growth,[8],0.978
same,normalized growth,[9],0.99
same,normalized growth,"locus YNL322C, strain KRE1, stronger effect = lower value",1.01
same,normalized growth,[10],0.743 (active)
same,normalized growth,"locus YPL055C, strain LGE1, stronger effect = lower value",0.992
